From PubChem
Shown are actives, neighbours in structure and some others; about 4.7% of the full set was active somewhere.
D1 PAM: Potentiators of Human D1 Dopamine Receptor: qHTS | potentiation, % at 10 µM | HEK293 TREx D1 cells, calcium flux, dopamine EC20 potentiation | AID 504651, 2011 | actives 0.036% (n = 360,000); in the data active = potentiation above about 30%; also: 0% is about no effect
D1 antagonist: Antagonist of Human D 1 Dopamine Receptor: qHTS; D(1A) dopamine receptor (Homo sapiens), P21728; HEK293 TREx D1 cells, calcium flux, dopamine EC80; stronger effect = lower value; activity change, negative = inhibition, % at 10 µM; actives 3.2% (n = 360,000); AID 504652, 2011; in the data active = activity change below about -30%; also: % is scaled to controls: 0 for no effect and ±100 for the full control effect
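Compound effects on dopamine-evoked calcium signalling were measured in tetracycline-induced HEK293 Trex D1 cells. Dopamine at EC80 followed a 180 s compound pre-read, and fluorescence was tracked kinetically for 180 s more.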
D1 agonist: Allosteric Agonists of the Human D1 Dopamine Receptor: qHTS; HEK293 T-REx D1 cells, calcium flux, agonist mode; activation, % at 2 µM; actives 1% (n = 360,000); AID 504660, 2011; also: 0% is about no effect
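Agonism was scored from calcium flux recorded over 180 s (1 read/s) after pintool compound addition, following a 10-cycle baseline. Cells were inducible force-coupled HEK293 TREx D1, plated overnight at 30 C and loaded with no-wash calcium dye.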
TRHR ag: qHTS for Small Molecule Agonists and Allosteric Enhancers of Human TRH Receptor: Primary Screen for Agonists; Thyrotropin-releasing hormone receptor (Homo sapiens), P34981; TRHR cells, calcium flux fluo-8, FDSS agonist mode; activation, % at 2 µM; actives 0.18% (n = 360,000); also: 0% is about no effect
Target sequence (P34981 whole entry, looked up): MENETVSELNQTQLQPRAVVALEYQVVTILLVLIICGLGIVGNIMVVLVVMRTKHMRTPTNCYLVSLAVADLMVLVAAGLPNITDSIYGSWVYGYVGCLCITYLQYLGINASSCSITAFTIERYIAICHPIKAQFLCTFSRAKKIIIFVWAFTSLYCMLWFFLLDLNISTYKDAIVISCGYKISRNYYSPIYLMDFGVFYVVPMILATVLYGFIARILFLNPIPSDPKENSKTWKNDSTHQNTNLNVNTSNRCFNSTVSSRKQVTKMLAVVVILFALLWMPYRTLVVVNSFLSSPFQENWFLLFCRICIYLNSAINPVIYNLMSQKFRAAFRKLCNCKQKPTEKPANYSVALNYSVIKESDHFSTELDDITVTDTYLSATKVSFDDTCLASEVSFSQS
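Agonist-mode FDSS calcium read (Ex 480/Em 530, 1 s cycles) in 1536-well TRHR cells with fluo-8 dye, after 10-cycle baseline and 23 nL compound addition; TRH at EC20 (10 nM final) added afterwards for the enhancer phase.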
TRHR PAM: qHTS for Small Molecule Agonists and Allosteric Enhancers of Human TRH Receptor: Primary Screen for Enhancers; TRHR cells, fluo-8 calcium fluorescence, EC20 TRH enhancement; enhancement, % at 2 µM; Thyrotropin-releasing hormone receptor (Homo sapiens), P34981; AID 493056, 2011; actives 0.66% (n = 360,000); in the data active = enhancement above about 30%; also: 0% is about no effect
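Enhancer read-out: after compound pinning and an initial kinetic agonist-mode read, an EC20 of TRH (10 nM final) was injected and fluo-8 calcium signal (Ex 480/Em 530) followed at 1 s/cycle for 100 cycles in TRHR-expressing cells.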
An asterisk follows results filed as active. Rule as the data show it, unless noted: active = activation above about 30%; inactive = the rest.

Cc1ccc(NC(=O)c2nc(S(=O)(=O)Cc3ccc(F)cc3)ncc2Cl)cc1C was read as D1 PAM -3, D1 antagonist -37*, D1 agonist 4, TRHR ag 2 and TRHR PAM -15.
Screening O=C(CN1C(=O)c2ccccc2C1=O)N1CCN(c2ccccn2)CC1 returned D1 PAM 0, D1 antagonist -30*, D1 agonist 1, TRHR ag 0 and TRHR PAM -4.
`CCCOc1ccc(-c2c(C(=O)N/N=C/c3ccc(C)cc3)nnn2-c2nonc2N)cc1` gave D1 PAM 15, D1 antagonist 28, D1 agonist 2, TRHR ag 1 and TRHR PAM 10.
COc1cccc(NS(=O)(=O)c2ccc3c(c2)NC(=O)C(C)S3)c1 (stereo not drawn) was read as D1 PAM 7, D1 antagonist 0, D1 agonist 13, TRHR ag 0 and TRHR PAM -5.
`O=C(N/N=C/c1ccc(OC(=O)c2ccccc2)c([N+](=O)[O-])c1)c1ccc(O)cc1` gave D1 PAM -10, D1 antagonist -33*, D1 agonist 4, TRHR ag -1 and TRHR PAM -3.
Screening Cc1cccc(-c2noc(-c3ccc(NCC4CCCO4)c([N+](=O)[O-])c3)n2)c1 (stereo not drawn) returned D1 PAM 2, D1 antagonist -4, D1 agonist -1, TRHR ag -1 and TRHR PAM 4.
For O=C(Nc1ccccc1)Nc1ccc2nnsc2c1 the results were D1 PAM -2, D1 antagonist -19, D1 agonist 33*, TRHR ag 3 and TRHR PAM -7.
For CC(Nc1ccc(-c2nc(-c3ccncc3)no2)cc1[N+](=O)[O-])c1ccccc1 (stereo not drawn) the results were D1 PAM -2, D1 antagonist 27, D1 agonist 5, TRHR ag -1 and TRHR PAM 7.
Cc1ccc(NC(=O)N2C3CCCC2CC(NC(=O)C2CC2)C3)cc1 (stereo not drawn) was read as D1 PAM -4, D1 antagonist -5, D1 agonist 1, TRHR ag 0 and TRHR PAM 30*.
For CSc1ccc(CC2C(=O)Nc3ccccc32)cc1 (stereo not drawn) the results were D1 PAM 2, D1 antagonist 0, D1 agonist -2, TRHR ag 0 and TRHR PAM 2.
Cc1ccc(NC(=O)CN(C)Cc2cccs2)cc1Cl was read as D1 PAM -2, D1 antagonist 6, D1 agonist -3, TRHR ag 0 and TRHR PAM 33*.
For c1ccc(-c2nn3c(Cn4cnc5ccccc54)nnc3s2)cc1 the results were D1 PAM -11, D1 antagonist -33*, D1 agonist 4, TRHR ag -1 and TRHR PAM 15.
Screening Cc1ccc(Cl)cc1NCc1nnc2n1CCCCC2 returned D1 PAM -2, D1 antagonist 0, D1 agonist 0, TRHR ag 0 and TRHR PAM -9.
Screening O=C(NNC(=S)NC(=O)c1cccc([N+](=O)[O-])c1)c1ccc(O)cc1 returned D1 PAM -2, D1 antagonist 1, D1 agonist 1, TRHR ag 0 and TRHR PAM -2.
`Cc1ccccc1C(=O)N1CCCC(N2CCN(Cc3ccc4c(c3)OCO4)CC2)C1` (stereo not drawn) gave D1 PAM -9, D1 antagonist -52*, D1 agonist 2, TRHR ag 0 and TRHR PAM -4.
N#Cc1ccc(NC(=O)Nc2ccc(Oc3ccc(NC(=O)Nc4ccc(C#N)cc4)cc3)cc2)cc1 was read as D1 PAM -4, D1 antagonist 11, D1 agonist 16, TRHR ag 0 and TRHR PAM 37*.
Screening Cc1[nH]c2ccccc2c1C1(O)C(=O)N(Cc2ccccc2)c2ccc(Cl)cc21 (stereo not drawn) returned D1 PAM -1, D1 antagonist 15, D1 agonist 0, TRHR ag 1 and TRHR PAM 29.
CCN(CC)CCCNC(=O)c1cn(CC)c2ccc(S(=O)(=O)N(C)C3CCCCC3)cc2c1=O was read as D1 PAM 0, D1 antagonist 15, D1 agonist 2, TRHR ag 0 and TRHR PAM 4.
Cc1cccc(N2CCN(C(=O)c3ccccn3)CC2C)c1 (stereo not drawn) was read as D1 PAM -3, D1 antagonist -4, D1 agonist 1, TRHR ag -2 and TRHR PAM 1.
CC1CC(Nc2ccccc2)c2ccccc2N1C(=O)c1ccncc1 (stereo not drawn) was read as D1 PAM 1, D1 antagonist 1, D1 agonist 1, TRHR ag 0 and TRHR PAM 31*.
CCCN1C(=O)S/C(=C\c2ccc(N3CCOCC3)o2)C1=O was read as D1 PAM 10, D1 antagonist 14, D1 agonist 34*, TRHR ag 20 and TRHR PAM 11.
For COc1ccccc1CN(Cc1ccco1)S(=O)(=O)c1ccc(-n2cnnn2)c(OC)c1 the results were D1 PAM -10, D1 antagonist -33*, D1 agonist 9, TRHR ag 1 and TRHR PAM 1.
`Cc1ccc(/C=C/C2=NN(C)C(=O)CC2)cc1` gave D1 PAM -3, D1 antagonist -27, D1 agonist 0, TRHR ag 0 and TRHR PAM 30*.
Screening CC(C)(C)N=C1NN=C(c2ccc(Cl)cc2)CS1 returned D1 PAM -11, D1 antagonist -40*, D1 agonist 0, TRHR ag 0 and TRHR PAM 6.
CC(Oc1ccc(Br)cc1)C(=O)NNC(=O)CCN1CCN(c2ccccc2)CC1 (stereo not drawn) was read as D1 PAM -10, D1 antagonist -21, D1 agonist 1, TRHR ag -1 and TRHR PAM -2.
`COc1ccccc1N1CCN(C(=O)Cc2c(C(=O)O)c(C)cn2C)CC1` gave D1 PAM -2, D1 antagonist -4, D1 agonist 1, TRHR ag 0 and TRHR PAM 2.
Screening COC(=O)c1ccc(C(=O)NN)cc1 returned D1 PAM -3, D1 antagonist -6, D1 agonist 1, TRHR ag 0 and TRHR PAM 14.
For COC(=O)N1CCN(c2ccc(Cl)c(Cl)c2)CC1 the results were D1 PAM 5, D1 antagonist -6, D1 agonist 13, TRHR ag 0 and TRHR PAM -2.
